Data on 63 compounds can be found in PubChem BioAssay AID602163 (The Scripps Research Institute Molecular Screening Center, 2012).

Among all 360,000 compounds or so, about 1,100 (0.31%) were called active. Only a selection was taken, and actives are over-represented in it overall. Unmarked numbers belong to inactive results. No stated cut-off is given here; in the data, active means activation above about 7.5%; inactive means the rest.

For the assay, the system named is Methionine sulfoxide reductase A (Bos taurus). Put plainly: activation of methionine sulfoxide reductase A – biochemical, absorbance, bovine, HTS, primary screen (AID 602163).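 Further: 0% = vehicle and 100% = reference activator.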 The settings on record: purified bovine MsrA, absorbance read-out; at 10.6 µM; active compounds read high.
As for `O=C(N[C@@H](Cc1c[nH]c2ccccc12)C(=O)O)OCC1c2ccccc2-c2ccccc21`, the activation was 0.63%.
As for `CC(=O)NC(Cc1c[nH]c2ccccc12)C(=O)NCCc1ccccc1` (stereo not drawn), the figure is -3.82%; as for `CC(=O)NC(Cc1c[nH]c2ccccc12)C(=O)O` (stereo not drawn), 9.9% (active); as for `NS(=O)(=O)c1cccc(NC(=O)CC23CC4CC(CC(Br)(C4)C2)C3)c1`, -2.66%.
In the case of `C#CCO[C@@H]1C[C@H](n2cnc3c(=O)[nH]c(NC(=O)C(C)C)nc32)O[C@@H]1CO` it was -0.46%.
On to `COc1cc(NC(=O)c2ccccc2)c(OC)cc1NC(=O)Cc1ccccc1`, for which the activation was 0.53%.
Take `C/C(=N\NC(=O)c1ccc(C)cc1)C1C(=O)c2ccccc2C1=O`: the activation was -5.75%.
In the case of `O=C(NC1=CC(=O)c2ccccc2C1=O)c1ccccc1`, the activation is 18.2% (active).
On to `O=C(CSCc1c(Cl)cccc1Cl)NN1C(=O)c2ccccc2C1=O`, for which the activation was -2.13%.
For `O=C(COC(=O)Cc1ccc(Br)cc1)Nc1ccc(N2CCOCC2)cc1`, the activation is -1.14%.
With `Cn1c(SCC(=O)N2CCCC2)nnc1-c1cccs1`, the activation was -0.73%.
As for `O=C(CSc1n[nH]c(-c2cccs2)n1)N1CCCCC1`, the figure is 8.31% (active).
As to `O=C(CSc1ncccn1)N1CCCC1`, the activation is -3.29%.
As for `CCCCn1c(N)c(N(CC(C)C)C(=O)CSc2ccc([N+](=O)[O-])cc2)c(=O)[nH]c1=O`, the figure is -3.75%.
For the compound `COc1ccc([C@H]2CC(=O)C=C(/C=C/c3ccccc3)C2)cc1`, the activation is 8.06% (active).
Regarding `COc1ccc([C@H]2CC(=O)C=C(/C=C/c3ccc(Cl)cc3)C2)cc1`, the activation was -1.21%.
`COc1ccc([C@H]2CC(=O)C=C(c3ccc(C)cc3)C2)cc1`: the activation is -3.05%.
On to `O=C(Nc1cccn(Cc2c(Cl)cccc2Cl)c1=O)c1ccc(Cl)cc1`, for which the activation is 2.68%.
Take `CC(Sc1nnc(CNC(=O)c2ccccc2F)n1C)C(=O)Nc1nccs1` (stereo not drawn): the activation is 0.09%.
Regarding `O=C(O)c1ccccc1-c1ccccc1C(=O)Nc1nccs1`, the activation was -2.03%.
With `O=C(Nc1ccccc1F)c1ccccc1-c1ccccc1`, the activation is -1.97%.
As for `O=C(O)c1ccccc1-c1ccccc1C(=O)Nc1cccc2ccccc12`, the figure is 11.4% (active); as for `O=C(O)c1ccccc1-c1ccccc1C(=O)NCCc1ccccc1`, -13.5%; as for `O=C(O)c1ccccc1NC(=O)c1ccccc1-c1ccccc1C(=O)O`, 7.87% (active).
Consider `O=C(O)c1ccccc1-c1ccccc1C(=O)Nc1ccccc1Br`, for which the activation was -10.3%.
In the case of `N#Cc1ccc(OCCN2C(=O)NC3(CCSC3)C2=O)cc1` (stereo not drawn), the activation is -0.26%.
In the case of `O=c1oc2ccc(C#CC3(O)CCCCC3)cc2cc1-n1cc(-c2ccsc2)nn1` it was -0.09%; in that of `COc1cccc(CNn2cn[nH]c2=S)c1OCc1ccccc1`, -8.32%; in that of `CCOC(=O)c1cc(-c2ccccc2C)n(Cc2cc(C)no2)n1`, -2.88%.
Take `O=c1onc(-c2cccs2)n1Cc1ccccc1`: the activation was -2.25%.
In the case of `O=C(NCCCN1CCOCC1)c1cnn2c(-c3ccccc3)cc(-c3ccccc3)nc12` it was 0.61%; in that of `CCOc1ccc2nc(N3CCCN(C(=O)Nc4ccccc4C)CC3)c(C#N)cc2c1`, -1.05%; in that of `O=C(OCC(=O)N1CCc2ccccc21)C1CCCN1S(=O)(=O)c1ccc(Cl)cc1` (stereo not drawn), -1.01%.
Consider `COC(=O)c1ccc(NC(=O)CSc2nnc(Cc3cccn3C)n2-c2ccc(F)cc2)cc1`, for which the activation was -0.87%.
For the compound `COC(=O)c1c(C)cc(O)c(C)c1O`, the activation was 3.54%.
Regarding `CSc1ccc(CN(C)CC(=O)NCc2ccc(F)cc2)cc1`, the activation was -2.54%.
Consider `CC(=O)Nc1ccc(NC(=O)C2CCCN(S(=O)(=O)c3ccc(Cl)cc3)C2)cc1` (stereo not drawn), for which the activation is -1.47%.
With `Cc1ccc(C)c(NC(=O)CSc2nnc(Cc3cccn3C)n2-c2ccc(F)cc2)c1`, the activation is 9.61% (active).
Turning to `O=C(NCc1ccccc1)C1c2ccccc2OCC(=O)N1CCCN1CCOCC1` (stereo not drawn), the activation is -2.2%.
Consider `Nc1c(NCCc2ccccc2)c2ccccc2oc1=O`, for which the activation was -3.29%.
Regarding `CSCCC1NC(=O)N(CC(=O)Nc2cccc(S(=O)(=O)N3CCCCCC3)c2)C1=O` (stereo not drawn), the activation is 15.5% (active).
As to `COc1ccc(S(=O)(=O)N2CCOCC2)cc1NC(=O)CC1CC2CCC1C2` (stereo not drawn), the activation was -3.8%.
Turning to `CC(C)C[C@H]1CNC(=O)C(=O)N1C[C@@H]1CCCN1C[C@H](Cc1ccccc1)N1C[C@H](CC(C)C)N(CC2CCCCCC2)C(=O)C1=O`, the activation is -1.34%.
Turning to `COc1cc(OC)c(C(=O)NCc2ccc3c(c2)OCO3)cc1OC`, the activation was 9.15% (active).
Regarding `O=C(Cc1ccc(F)cc1)NC1CCCC1`, the activation is -5.09%.
Turning to `COc1cc(F)c(C2=CC(=O)CC(C)(C)C2)cc1F`, the activation was -3.81%.
For `COc1ccccc1NC(=O)CCN1CCN(c2ccc(Cl)cc2)CC1`, the activation is -3.09%.
In the case of `S=c1[nH]nc2c3c4c(sc3ncn12)CCCC4` it was 12.9% (active); in that of `Cc1[nH]c(C)c(S(=O)(=O)N2CCN(c3cccc(C(F)(F)F)c3)CC2)c1C(=O)N1CCCC1`, -2.75%.
For `CN1c2ccc(C=O)c3c(C=O)ccc(c23)N(C)C1(C)C`, the activation is 9.27% (active).
As for `Cc1ccc(COC(=O)CN2C(=O)NC3(CCCC3)C2=O)cc1`, the activation was 10.9% (active).
In the case of `O=C(NC1CCCC1)C1c2ccccc2OCC(=O)N1Cc1ccccc1` (stereo not drawn), the activation was -2.39%.
On to `CC1CCc2[nH]c3ccc(C(=O)N(C)CC(=O)Nc4cccc(F)c4)cc3c2C1` (stereo not drawn), for which the activation is -0.36%.
For the compound `CCOc1ccccc1OCCCNCc1ccccc1`, the activation was 8.23% (active).
As to `CCc1ccc(NC(=O)CSc2nnc(-c3cnccn3)n2Cc2ccco2)cc1`, the activation was 10.3% (active).
`O=C1Oc2ccccc2C(=O)/C1=C/c1ccccc1O`: the activation was -0.91%.
As for `CSC1=NCCN1C(=O)Cc1cccc2ccccc12`, the activation is -1.62%.
For `CCC(C)N1C(=O)S/C(=C/c2ccc(Sc3nc4ccccc4[nH]3)o2)C1=O` (stereo not drawn), the activation is -7.08%.
Turning to `Oc1cc(O)c2c(c1)OC(c1ccc(O)c(O)c1)C(O)C2` (stereo not drawn), the activation was -3.17%.
Regarding `COc1ccccc1NC(=O)CSc1nnc(Cc2cccn2C)n1-c1ccc(F)cc1`, the activation was -0.41%.
Take `COc1ccc(S(=O)(=O)NC(=O)C2(C)CCN2C(=O)COc2ccc(Cl)cc2)cc1` (stereo not drawn): the activation is -2.84%.
On to `O=C(Nc1c(Br)cc2c(c1Br)Cc1cc([N+](=O)[O-])ccc1-2)C(Cl)Cl`, for which the activation was -0.8%.
For `Cc1cc(=O)oc2c1ccc1ccccc12`, the activation was -2.71%.
